In ChEMBL document CHEMBL3988442, “University of Dundee, Small-Polar-MMV Screening Library” (2021) one finds Percent Effect data, which are given here for 8 compounds.

For some of these results: Measured potencies and affinities stand elsewhere.

What all share (set-up): scale not given: direction of the effect not stated beside the values
In experiment [1] the target is Protein translocase subunit SecA (Escherichia coli (strain K12)) (UniProt P10408). Kind of experiment: Assay to Identify E. coli SecA ATPase Inhibitors. Conditions: 30 µM. Type of experiment: functional.
Sequence of Protein translocase subunit SecA (Escherichia coli (strain K12)) (P10408 whole entry): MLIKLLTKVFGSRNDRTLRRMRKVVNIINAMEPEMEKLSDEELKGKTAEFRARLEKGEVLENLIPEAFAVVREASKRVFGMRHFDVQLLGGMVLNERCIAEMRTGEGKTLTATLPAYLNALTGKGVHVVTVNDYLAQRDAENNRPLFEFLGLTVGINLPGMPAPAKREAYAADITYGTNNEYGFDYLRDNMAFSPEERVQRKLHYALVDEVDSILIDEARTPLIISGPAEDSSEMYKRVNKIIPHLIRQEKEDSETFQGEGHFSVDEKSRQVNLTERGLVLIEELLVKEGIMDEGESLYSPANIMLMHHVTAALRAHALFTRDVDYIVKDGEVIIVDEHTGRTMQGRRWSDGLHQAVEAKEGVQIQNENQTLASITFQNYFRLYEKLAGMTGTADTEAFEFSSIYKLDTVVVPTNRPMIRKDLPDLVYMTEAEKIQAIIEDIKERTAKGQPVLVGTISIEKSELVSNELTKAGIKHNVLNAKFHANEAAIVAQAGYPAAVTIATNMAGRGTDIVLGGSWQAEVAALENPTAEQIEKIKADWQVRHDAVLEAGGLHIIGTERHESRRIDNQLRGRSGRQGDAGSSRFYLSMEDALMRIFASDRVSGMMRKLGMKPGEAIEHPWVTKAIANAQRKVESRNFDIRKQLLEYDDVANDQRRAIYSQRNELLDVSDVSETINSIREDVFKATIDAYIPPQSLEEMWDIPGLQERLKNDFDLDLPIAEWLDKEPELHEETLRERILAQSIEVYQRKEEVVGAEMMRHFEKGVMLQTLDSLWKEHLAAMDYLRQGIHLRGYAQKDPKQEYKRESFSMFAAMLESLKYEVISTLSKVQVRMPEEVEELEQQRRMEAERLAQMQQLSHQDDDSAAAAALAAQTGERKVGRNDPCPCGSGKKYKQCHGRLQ
The target in experiment [2] is T1, Ubiquitin-activating enzyme e1, putative (Leishmania donovani (strain BPK282A1)) (UniProt E9BSI1).
T1 sequence (whole entry): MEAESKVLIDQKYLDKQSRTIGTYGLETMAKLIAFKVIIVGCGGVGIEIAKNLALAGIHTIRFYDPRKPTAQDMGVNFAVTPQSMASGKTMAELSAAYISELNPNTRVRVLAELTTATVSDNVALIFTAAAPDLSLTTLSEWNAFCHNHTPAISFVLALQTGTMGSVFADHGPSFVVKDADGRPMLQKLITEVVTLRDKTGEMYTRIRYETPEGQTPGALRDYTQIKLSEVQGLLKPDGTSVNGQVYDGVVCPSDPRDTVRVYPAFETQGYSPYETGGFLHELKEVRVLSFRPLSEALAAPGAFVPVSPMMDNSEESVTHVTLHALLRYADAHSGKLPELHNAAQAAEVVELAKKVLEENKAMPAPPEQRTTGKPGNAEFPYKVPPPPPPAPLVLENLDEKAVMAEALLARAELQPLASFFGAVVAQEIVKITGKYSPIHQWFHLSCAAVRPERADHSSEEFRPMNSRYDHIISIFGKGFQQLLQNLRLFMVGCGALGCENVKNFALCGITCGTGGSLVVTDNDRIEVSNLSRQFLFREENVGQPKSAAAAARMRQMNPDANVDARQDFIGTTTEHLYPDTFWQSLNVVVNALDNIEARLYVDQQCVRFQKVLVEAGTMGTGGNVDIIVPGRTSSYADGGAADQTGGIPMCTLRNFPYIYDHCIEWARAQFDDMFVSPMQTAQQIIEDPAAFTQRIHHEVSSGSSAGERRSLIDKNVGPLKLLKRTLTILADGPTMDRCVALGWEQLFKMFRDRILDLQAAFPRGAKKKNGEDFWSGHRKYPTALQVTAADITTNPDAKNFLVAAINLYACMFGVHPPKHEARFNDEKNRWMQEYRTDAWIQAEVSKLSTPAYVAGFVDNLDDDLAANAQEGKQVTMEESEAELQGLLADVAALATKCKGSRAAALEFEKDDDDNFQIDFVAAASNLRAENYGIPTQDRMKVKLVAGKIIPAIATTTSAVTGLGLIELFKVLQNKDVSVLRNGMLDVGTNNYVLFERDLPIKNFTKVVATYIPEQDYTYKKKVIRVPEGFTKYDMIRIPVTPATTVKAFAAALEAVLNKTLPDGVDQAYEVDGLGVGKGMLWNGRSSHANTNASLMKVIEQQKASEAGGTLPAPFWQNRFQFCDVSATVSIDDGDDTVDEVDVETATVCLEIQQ
Kind of experiment: Leishmania donovani Ubiquitin Activating Enzyme (LdE1). Type of experiment: functional. Conditions: 30 µM.

Experiment [3] addresses AMP-activated protein kinase, AMPK (Homo sapiens) (UniProt P54646+O43741+P54619+Q9UGJ0+Q9Y478+Q13131+Q9UGI9). Kind of experiment: AMP-dependent Kinase enzyme assay. An in vitro enzyme assay that detects ADP turnover that is directly proportional to AMPK activity. This uses naive AMPK that is activated during the assay with MK-8722. It is filed as functional. To be noted: 30 µM.

Experiment [4] addresses Sialic acid-binding Ig-like lectin 9 (Homo sapiens) (UniProt Q9Y336). Kind of experiment: Hs-Siglec9 ALPHAscreen SOP 20170721. To be noted: 10 µM.
For the next experiment, the system named is Trypanosoma cruzi. Put plainly: Trypanosoma cruzi phosphomannomutase and mannose-1-phosphate guanylyltransferase assay. Conditions: 10 µM. It is filed as functional.
Experiment [5] addresses T2, Arginase-2, mitochondrial (Homo sapiens) (UniProt P78540).
T2 sequence (whole entry): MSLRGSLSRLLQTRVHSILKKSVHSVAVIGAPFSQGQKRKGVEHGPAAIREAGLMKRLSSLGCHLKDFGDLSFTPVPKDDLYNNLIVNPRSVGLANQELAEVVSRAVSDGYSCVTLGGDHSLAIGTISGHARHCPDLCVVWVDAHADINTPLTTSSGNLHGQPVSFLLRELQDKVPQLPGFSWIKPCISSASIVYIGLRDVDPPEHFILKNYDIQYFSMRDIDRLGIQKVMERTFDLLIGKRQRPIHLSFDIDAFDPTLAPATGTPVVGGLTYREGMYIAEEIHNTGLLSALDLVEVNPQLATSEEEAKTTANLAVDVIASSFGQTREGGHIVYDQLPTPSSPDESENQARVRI
Put plainly: in vitro enzyme assay to detect the production of urea directly proportional to the activity of Arginase II. Also: in the data most compounds retested in dose-response had high values. It is filed as functional. Conditions: 33.3 µM.

For experiment [6], the target named is T3, Proteasome subunit beta (Trypanosoma cruzi) (UniProt O96673).
T3 sequence (whole entry): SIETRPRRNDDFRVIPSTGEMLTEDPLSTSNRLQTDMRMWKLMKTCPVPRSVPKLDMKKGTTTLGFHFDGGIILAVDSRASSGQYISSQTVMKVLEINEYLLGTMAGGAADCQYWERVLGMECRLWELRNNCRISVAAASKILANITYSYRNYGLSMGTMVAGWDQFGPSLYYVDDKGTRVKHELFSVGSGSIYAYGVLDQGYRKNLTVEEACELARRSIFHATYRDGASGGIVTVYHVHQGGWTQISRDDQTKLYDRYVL
Kind of experiment: Trypanosoma cruzi proteasome chymotrypsin-like activity (TcProtChymo) assay. Also: in the data most compounds retested in dose-response had high values. Type of experiment: functional. To be noted: 9.37 µM.

A further experiment is filed under the species Homo sapiens. Put plainly: To identify inhibition of the IFN signalling (Jak-Stat) pathway via expression of an eGFP reporter gene under the control of an IFN-stimulated response element (ISRE) containing MxA promoter. Type of experiment: functional. Conditions: 30 µM. In general terms: A reporter such as luciferase makes a cellular process visible.

In experiment [7] the target is T4, Tyrosyl-tRNA synthetase, putative (Trypanosoma cruzi (strain CL Brener)) (UniProt Q4DSP6).
T4 sequence (whole entry): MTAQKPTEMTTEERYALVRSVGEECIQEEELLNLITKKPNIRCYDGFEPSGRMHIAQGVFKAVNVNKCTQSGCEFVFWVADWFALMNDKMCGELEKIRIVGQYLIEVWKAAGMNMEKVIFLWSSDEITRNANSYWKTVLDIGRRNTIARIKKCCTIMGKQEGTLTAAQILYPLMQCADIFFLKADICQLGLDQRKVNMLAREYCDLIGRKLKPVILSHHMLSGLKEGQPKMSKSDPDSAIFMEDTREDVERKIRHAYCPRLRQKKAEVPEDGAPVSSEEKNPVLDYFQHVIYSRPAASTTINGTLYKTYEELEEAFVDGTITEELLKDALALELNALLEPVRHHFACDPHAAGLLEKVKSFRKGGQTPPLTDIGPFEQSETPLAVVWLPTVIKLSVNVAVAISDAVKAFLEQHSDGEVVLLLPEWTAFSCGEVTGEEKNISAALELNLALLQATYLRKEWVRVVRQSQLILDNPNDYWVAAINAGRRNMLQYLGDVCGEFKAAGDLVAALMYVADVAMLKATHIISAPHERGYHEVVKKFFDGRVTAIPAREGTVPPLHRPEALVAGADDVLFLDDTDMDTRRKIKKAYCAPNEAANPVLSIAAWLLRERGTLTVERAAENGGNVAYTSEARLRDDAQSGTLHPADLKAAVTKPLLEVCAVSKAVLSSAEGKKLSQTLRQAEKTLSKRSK
Kind of experiment: Trypanosoma cruzi tyrosyl tRNA synthetase (TcYRS) _High Tyrosine SOP. Also: in the data most compounds retested in dose-response had high values. To be noted: 30 µM. It is filed as functional.

For experiment [8], the target named is T4, Tyrosyl-tRNA synthetase, putative (Trypanosoma cruzi (strain CL Brener)). Kind of experiment: Trypanosoma cruzi tyrosyl tRNA synthetase (TcYRS) SOP. It is filed as functional. Conditions: 30 µM.
Experiment [9] concerns the target Chromo domain-containing protein 1 (Saccharomyces cerevisiae (strain ATCC 204508 / S288c) (Baker's yeast)) (UniProt P32657). Kind of experiment: ScCHD-1 Enzyme Inhibition Assay. Also: in the data most compounds retested in dose-response had high values. It is filed as functional. To be noted: 30 µM.

Sequence of Sialic acid-binding Ig-like lectin 9 (Homo sapiens) (Q9Y336 whole entry): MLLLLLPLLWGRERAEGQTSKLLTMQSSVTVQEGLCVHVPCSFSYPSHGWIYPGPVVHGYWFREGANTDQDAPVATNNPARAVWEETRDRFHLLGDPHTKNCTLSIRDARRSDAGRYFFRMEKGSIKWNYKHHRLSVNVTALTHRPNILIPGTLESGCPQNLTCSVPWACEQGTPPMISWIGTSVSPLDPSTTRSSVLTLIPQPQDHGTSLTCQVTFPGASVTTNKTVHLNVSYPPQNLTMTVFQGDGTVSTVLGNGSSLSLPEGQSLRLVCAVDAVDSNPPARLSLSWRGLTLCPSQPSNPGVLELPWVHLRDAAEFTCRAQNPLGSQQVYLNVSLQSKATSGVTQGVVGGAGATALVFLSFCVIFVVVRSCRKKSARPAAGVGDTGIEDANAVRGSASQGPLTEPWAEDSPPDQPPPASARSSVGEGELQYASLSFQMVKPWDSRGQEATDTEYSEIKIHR
Sequence of Chromo domain-containing protein 1 (Saccharomyces cerevisiae (strain ATCC 204508 / S288c) (Baker's yeast)) (P32657 whole entry, the tested form may be a part): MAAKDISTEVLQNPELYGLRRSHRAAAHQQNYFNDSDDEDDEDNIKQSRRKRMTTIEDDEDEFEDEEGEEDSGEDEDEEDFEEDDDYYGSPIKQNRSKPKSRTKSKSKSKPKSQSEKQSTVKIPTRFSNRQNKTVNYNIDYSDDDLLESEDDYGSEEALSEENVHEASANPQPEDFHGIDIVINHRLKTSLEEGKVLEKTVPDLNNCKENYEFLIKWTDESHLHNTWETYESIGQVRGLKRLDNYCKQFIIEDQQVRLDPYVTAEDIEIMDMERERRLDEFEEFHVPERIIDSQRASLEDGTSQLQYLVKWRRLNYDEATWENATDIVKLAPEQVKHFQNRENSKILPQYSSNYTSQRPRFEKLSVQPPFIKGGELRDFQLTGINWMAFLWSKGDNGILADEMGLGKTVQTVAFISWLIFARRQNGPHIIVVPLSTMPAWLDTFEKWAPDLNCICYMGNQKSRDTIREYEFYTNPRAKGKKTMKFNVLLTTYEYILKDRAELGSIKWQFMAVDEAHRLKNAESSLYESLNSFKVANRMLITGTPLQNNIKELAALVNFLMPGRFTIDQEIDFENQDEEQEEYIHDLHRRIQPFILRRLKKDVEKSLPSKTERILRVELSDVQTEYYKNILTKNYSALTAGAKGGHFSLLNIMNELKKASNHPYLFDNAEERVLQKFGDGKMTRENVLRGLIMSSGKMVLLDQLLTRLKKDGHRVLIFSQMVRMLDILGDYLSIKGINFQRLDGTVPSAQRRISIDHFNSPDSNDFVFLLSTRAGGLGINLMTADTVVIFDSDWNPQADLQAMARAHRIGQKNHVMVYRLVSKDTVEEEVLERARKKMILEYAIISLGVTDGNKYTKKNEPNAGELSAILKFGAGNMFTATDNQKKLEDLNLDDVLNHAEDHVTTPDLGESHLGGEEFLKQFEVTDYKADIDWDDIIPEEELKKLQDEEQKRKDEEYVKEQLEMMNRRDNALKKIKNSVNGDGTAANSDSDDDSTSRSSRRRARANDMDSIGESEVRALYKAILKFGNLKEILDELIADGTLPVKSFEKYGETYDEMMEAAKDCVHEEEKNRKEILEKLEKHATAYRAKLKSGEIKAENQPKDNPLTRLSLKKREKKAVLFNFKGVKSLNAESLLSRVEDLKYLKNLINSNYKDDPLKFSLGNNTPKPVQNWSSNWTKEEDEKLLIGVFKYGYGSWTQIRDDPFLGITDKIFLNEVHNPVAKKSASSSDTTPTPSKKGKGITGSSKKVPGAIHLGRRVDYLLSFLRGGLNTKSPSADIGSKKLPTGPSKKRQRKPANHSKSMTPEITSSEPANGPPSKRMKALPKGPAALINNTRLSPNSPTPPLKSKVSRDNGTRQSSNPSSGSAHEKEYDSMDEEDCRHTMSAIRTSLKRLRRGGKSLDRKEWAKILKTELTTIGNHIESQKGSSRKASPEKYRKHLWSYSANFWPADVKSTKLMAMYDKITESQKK

With `Cc1nnsc1C(=O)N1CCC2(CC1)c1nc[nH]c1CCN2CC(C)C`, the Percent Effect was -4.82% in [1]; 5.33% in [2]; -0.152% in experiment [3]; -8.33% in experiment [4]; -1.46% with Trypanosoma cruzi; -2.08% in experiment [5]. The Percent Effect in experiment [6] was 12.4%; in the experiment filed under Homo sapiens it was -1.57%; in [7], 1.64%; in experiment [8], 6.17%; in experiment [9] it was -5.05%.
Turning to `O=C(NCCOc1ncc(Cl)cc1Cl)c1ccncc1F`, the Percent Effect in experiment [1] was -4.54%; in experiment [2] it was 2.7%; in experiment [3], 2.46%; in experiment [4], -3.73%; in the experiment on Trypanosoma cruzi, 5.08%; in experiment [5], -2.08%. The Percent Effect was 17.8% in [6]; 8.71% in the experiment filed under Homo sapiens; 5.94% in [7]; 8.54% in experiment [8]; -7.35% in experiment [9].
`O=C(Nc1nncs1)NC1CCOc2ccccc21` (stereo not drawn): the Percent Effect in experiment [1] was -3.81%; in experiment [2], 2.74%; in experiment [3], 5.12%; in experiment [4] it was -2.09%; with Trypanosoma cruzi, -6.55%; in experiment [5], -0.399%. In addition, the Percent Effect in experiment [6] is 9.85%; in the experiment filed under Homo sapiens it was 17%; in experiment [7] it was 2.08%; in experiment [8], 13.6%; in experiment [9], -8.1%.
For `COc1c(C2CCCN2C(=O)c2cccc(C(N)=O)c2)c(C)nn1C` (stereo not drawn), the Percent Effect in experiment [1] was -6.26%; in experiment [2], 10.4%; in experiment [3], 7.89%; in experiment [4] it was -11.9%; in the experiment with Trypanosoma cruzi, -5.19%; in experiment [5] it was -2.32%. Besides, the Percent Effect in experiment [6] is 3.96%; in the experiment filed under Homo sapiens, 17.6%; in [7] it was 0%; in experiment [8], 2.35%; in [9] it was -17.8%.
With `FC(F)(F)Cn1ccnc1CN1CCOC(Cn2cccn2)C1` (stereo not drawn), the Percent Effect in experiment [1] is -5.79%; in experiment [2], 6.33%; in [3], 6.8%; in experiment [4], 1.11%; with Trypanosoma cruzi it was -2.36%; in experiment [5] it was -1.5%. Further, the Percent Effect in [6] was 1.54%; in the experiment filed under Homo sapiens, 13.3%; in experiment [7] it was 1.04%; in experiment [8], 15.2%; in experiment [9] it was -6.67%.
Consider `CC(=O)N1CCCC1c1nccc(C)n1` (stereo not drawn), for which the Percent Effect is -4.82% in [1]; 8% in experiment [2]; 9.75% in [3]; 7.48% in experiment [4]; -0.984% in the experiment on Trypanosoma cruzi; 3.5% in experiment [5]. Also, the Percent Effect in experiment [6] is 4.67%; in the experiment filed under Homo sapiens it was 3.01%; in experiment [7], 3.19%; in experiment [8] it was 11.5%; in experiment [9], -1.52%.
For the compound `Cc1cnn(CCNCC(O)COc2ccc(Cl)cc2)c1` (stereo not drawn), the Percent Effect in [1] is -3.71%; in experiment [2], 10.1%; in experiment [3] it was 0.158%; in experiment [4], 12.9%; in the experiment with Trypanosoma cruzi it was 3.12%; in [5] it was 0.76%. Also, the Percent Effect in [6] is -1.88%; in the experiment listed under Homo sapiens, -3.16%; in experiment [7] it was 3.45%; in experiment [8], 8.86%; in [9], -2.04%.
For the compound `Cc1nc(C)c(CC(=O)Nc2ncc(C)s2)c(=O)[nH]1`, the Percent Effect in [1] was -0.904%; in [2], 13.2%; in [3], -1.41%; in [4], 14.1%; in the experiment on Trypanosoma cruzi it was 1.5%; in [5], -1.53%. For the same compound, the Percent Effect in [6] was -2.51%; in the experiment listed under Homo sapiens, -6.67%; in [7] it was 5.39%; in [8], 17.1%; in experiment [9], -5.26%.
